These results are taken from PubChem BioAssay (NCATS).

Inconclusive results are not listed. Entries that show only a call come without a potency. Calls of active or inactive are those of the source. The call rests on the fitted dose curve; in most records, active means well fitted inhibition curve with a large enough effect; inconclusive means small, poorly fitted or top-dose-only effect; inactive means no such curve, though single readings can be large or run the other way.

This experiment is described as follows: qHTS assay for measurement of the activity of small molecule inhibitors on Zika virus induced Caspase-3 activity in human iPSC derived neural progenitor cells (hNPCs) (AID 1224857). Further: nearly all actives have a fitted effect of over 65% in size. The following applies: hNPCs ZIKV-induced caspase-3/7, Caspase-Glo luminescence, 6 h; series mostly up to 45.7 µM. An excerpt: National Center for Advancing Translational Sciences [NCATS]
Johns Hopkins University School of Medicine
Increase in the Caspase-3 activity indicates an activation of apoptosis cell death pathway caused by Zika virus infection in certain types of neuronal cells including human neural progenitor cells (hNPCs), astrocytes, and astrocytoma cell line (SNB-19). This cell-based caspase-3 activity assay measures the increased caspase-3 activity in the human iPSC derived neural progenitor cells (hNPCs) after a 6-hour Zika virus infection with a luminescence readout. A decrease in the luminescence signal in this assay by small molecule treatment indicates an inhibitory effect of that small molecule on the Zika virus induced caspase-3 activity that may correlate with its effect on reduction of Zika virus caused cell death.
The medium for hNPCs consists of DMEM/F12, N2 supplement (ThermoFisher, Cat.# 17502048), NEAA (ThermoFisher, Cat. # 11140050), 2 ug/ml heparin, 2 uM cyclopamine, and B27 (ThermoFisher, Cat. # 17504044). A Caspase-Glo 3/7 assay kit (catalog number G8092; Promega, Madison, WI) was used to detect caspase-3 activity induced by Zika virus infection in human cells. The reagent mixture was reconstituted as described in the protocol from the manufacturer. Polystyrene tissue culture treated and PDL coated white plates were obtained from Greiner Bio-One (Monroe, NC). Cells were seeded in 384- or 1536-well assay plates and cultured at 37 C with 5% CO2 for 16 to 20 hours. The typical cell seeding density in the 1536-well plate assay is 350 cells/well in 3 ul medium for hNPCs in tissue culture treated plates. Compounds were added to cells and incubated for one hour before addition of ZIKV solution to cells (2 FFU/cell). After incubation at 37 C with 5% CO2 for 6 hours, the reagent mixture of Caspase-Glo 3/7 assay kit was added to each well, followed by incubation at room temperature for 30 minutes. The luminescence intensity of the assay plates was measured using a ViewLux plate reader (PerkinElmer). Data were normalized by using the cell-containing wells without ZIKV as a negative control (0% induction of caspase 3/7 activity) and wells containing ZIKV infected cells (Caspase-3 activity induced) as a positive control (100% induction of caspase 3 activity). The percentage inhibitions of the increased Caspase-3 activity by small molecule inhibitors were then calculated.
Regarding `CC(=O)Oc1ccc(C)cc1`, the Potency entry was “inactive”. The same measure for `Nc1nc(N)c(-c2ccccc2)s1`: “inactive”; for `Nc1nc(Cl)nc2c1ncn2[C@@H]1O[C@H](CO)[C@@H](O)[C@@H]1F`: “inactive”; for `CCCCCN=C(N)N/N=C/c1c[nH]c2ccc(OC)cc12`: “inactive”. The same measure for `CN1CCN(c2c(F)cc3c(=O)c(C(=O)O)cn4c3c2SCC4)CC1`: “inactive”; for `c1ccc(CC2=NCCN2)cc1`: “inactive”. `O=C(Oc1cccc2cccnc12)c1ccccc1`: the Potency result is “inactive”. The value for `Oc1ccccc1C=NCc1ccccc1` was “inactive”; that for `O=c1[nH]c(=O)n([C@H]2C[C@H](O)[C@@H](CO)O2)cc1F` was “inactive”; that for `CCCCCCCCCCCCCC(=O)OC(C)C` was “inactive”. In the case of `CCCCCCCCNC(C)C(O)c1ccc(SC(C)C)cc1` (stereo not given), the Potency entry was “inactive”. The same measure for `COc1cc([C@H]2Oc3cc([C@H]4Oc5cc(O)cc(O)c5C(=O)[C@@H]4O)ccc3O[C@@H]2CO)ccc1O`: “inactive”. The same measure for `COc1ccc(C(=O)c2ccccc2)c(O)c1`: “inactive”; for `CN(C)CCOC(=O)C(c1ccccc1)C1(O)CCCC1` (stereo not given): “inactive”; for `CCCCNC(=O)NS(=O)(=O)c1ccc(N)cc1`: “inactive”. The value for `CCOC(=O)Nc1ccc2c(c1)N(C(=O)CCN1CCOCC1)c1ccccc1S2` was “inactive”; that for `COC(=O)C(c1ccccc1Cl)N1CCc2sccc2C1` (stereo not given) was “inactive”; that for `O=C(O)C(Cc1cc(I)c(O)c(I)c1)c1ccccc1` (stereo not given) was “inactive”. Regarding `O=C1c2cccc3c2[C@H](CCC3)CN1[C@@H]1CN2CCC1CC2`, the Potency result was “inactive”. The value for `NC(=O)n1c(O)c(C(=O)c2cccs2)c2cc(Cl)ccc21` was “inactive”; that for `CCCCc1cc2ccccc2c(OCCN(C)C)n1` was “inactive”; that for `C/C=C/C=N/NC(=O)c1ccncc1` was “inactive”. The same measure for `O=C(CCN1CCN2CCCC2C1)N1c2ccccc2Sc2ccc(Cl)cc21` (stereo not given): “inactive”; for `CCOC(=O)c1c(N)sc2c1CCN(Cc1ccccc1)C2`: “inactive”. With `CCCCNc1ccc(C(=O)OCCOCCOCCOCCOCCOCCOCCOCCOCCOC)cc1`, the Potency result was “inactive”. Consider `CC(O)Cn1cnc2c1c(=O)n(C)c(=O)n2C` (stereo not given), for which the Potency result was “inactive”.

For the compound `O=C(c1ccc(F)cc1)C1CCN(CCn2c(=S)[nH]c3ccccc3c2=O)CC1`, the Potency entry was “inactive”. In the case of `CCNC(=O)NCc1cccc(Cl)c1`, the Potency entry was “inactive”. The same measure for `CC(CNC1CCCCC1)OC(=O)c1ccccc1` (stereo not given): “inactive”; for `Cc1cc(CC(=O)O)c(C)n1-c1ccc(Cl)cc1`: “inactive”; for `Cc1ccc2c(Br)cc(Br)c(O)c2n1`: “inactive”. The same measure for `O=C(O)CCc1nc2ccccc2[nH]1`: “inactive”; for `CC[C@]12CCCN3CCc4c(n(c5ccccc45)C(=O)C1)[C@@H]32`: “inactive”; for `Cc1ncc(CO)c(C=O)c1O`: “inactive”. The value for `C#C[C@]1(O)CC[C@H]2[C@@H]3CCC4=Cc5oncc5C[C@]4(C)[C@H]3CC[C@@]21C` was “inactive”; that for `O=C(Nc1ccccc1)OCC(CN1CCCCC1)OC(=O)Nc1ccccc1` (stereo not given) was “inactive”. In the case of `CCc1ccc(C(=O)C(C)CN2CCCCC2)cc1` (stereo not given), the Potency result is “inactive”. With `Nc1ccc(S(=O)(=O)Nc2cnc3ccccc3n2)cc1`, the Potency result is “inactive”. The same measure for `COc1ccccc1N1CCN(CCCCNC(=O)c2ccc(-c3ccc(C(C)=O)cc3)cc2)CC1`: “inactive”; for `FC(F)(F)C(F)(F)C(F)(F)C(F)(F)C(F)(F)C(F)(F)C(F)(F)C(F)(F)Br`: “inactive”.
